Screens from PubChem BioAssay.
The list is not random: actives were taken first. Their share in the collection is about 3.5%.
Pf apPOL block: Pf-apPOL DNA polymerase inhibition; AID 1794808; inhibition, % at 10 µM; Recombinant Pf-apPOL, molecular beacon fluorescence, 1.5 h; actives 0.25% (n = 210,000)
mHTT-CaM PPI inh: inhibitors of human mutant huntingtin-calmodulin interaction | P42858 | AlphaScreen His-mHTT/GST-CaM binding, luminescence | inhibition, % at 15 µM | actives 3.6% (n = 190,000);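 further: 0% = both proteins with DMSO and 100% = one protein alone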
The depositor's hits bear a star; i = inactive; x = no result shown; + = active, no number. No stated cut-off is given here; in the data, active means inhibition above about 50%; inactive means the rest.

SMILES	Pf apPOL block	mHTT-CaM PPI inh
O=[N+]([O-])c1ccc(Cl)c(Nc2nc3nonc3nc2Nc2cc([N+](=O)[O-])ccc2Cl)c1	x	98*
O=C(O)c1cc([N+](=O)[O-])c(C(=O)O)cc1Oc1cc(Cl)c(Cl)cc1Cl	-5	-5
COc1ccc(N2C(=O)C3CCCN3C2c2ccc(N(C)C)cc2)cc1Cl (stereo not drawn)	0	67*
COc1ccc(CCN2C(=O)c3ccccc3C2C(=O)NC2CCCC2)cc1OC (stereo not drawn)	-17	14
COc1ccc(C2=NN(C(=O)CN(C)C(C)=O)C(c3ccc(C)cc3)C2)cc1 (stereo not drawn)	-8	23
CC1CCCCN1S(=O)(=O)c1ccc2[nH]c(=O)cc(C(=O)NCc3ccccc3Cl)c2c1 (stereo not drawn)	36	63*
COc1ccc(Br)cc1C=C1Oc2c(ccc3c2CN(Cc2ccccn2)CO3)C1=O	-197	100*
COc1cc(/C=C2\C(=O)NN(c3ccc(C)c(C)c3)C2=O)cc(Cl)c1OC	-6	58*
CCC(C(=O)Nc1ccc(S(N)(=O)=O)cc1)c1ccccc1 (stereo not drawn)	-3	-2
O=C(Cc1ccccc1)Nc1ccc(Nc2ccccc2)cc1	-4	62*
COc1ccc(-c2ccccc2[C@H]2[C@@H]3C=CCC[C@@]3(C)C(=O)N2Cc2ccccc2)cc1	-3	67*
COc1ccccc1-c1ccc2oc(C3CCCN3C(=O)C(C)C)nc2c1 (stereo not drawn)	0	47
CCC(C)(O)c1nnn(-c2nonc2N)c1C(C)(O)CC (stereo not drawn)	0	10
COc1ccccc1-c1nnc(NC(=O)c2ccc3c(c2)CCCC3)o1	-6	-2
CCOC(=O)CNC(=O)N1CC2CCCN2c2ccccc21 (stereo not drawn)	-3	16
C=CCOc1c(Cl)cc(/C=C2\C(=O)ON=C2C)cc1OC	-1	35
O=C(O)CCCC(=O)Nc1nccs1	6	3
CCN1CCN(C/C=C/c2ccccc2[N+](=O)[O-])CC1	-7	1
O=c1nc(/C=C/c2ccc(-c3ccc(Br)cc3)o2)cc(C(F)(F)F)[nH]1	-4	99*
NC(N)=Nc1nc(-c2ccc(O)c(O)c2)cs1	-6	61*
COc1ccc([C@@H]2C[C@H](c3ccccc3)Oc3cc(OC)c(OC)c(OC)c32)cc1	-4	18
Oc1ccc(Cl)cc1/C=C/c1ccc2cccc(O)c2n1	8	100*
CN1OC(COS(=O)(=O)c2ccc([N+](=O)[O-])cc2)CC12C1CC3CC(C1)CC2C3 (stereo not drawn)	11	x
CN(C)CCNC(=O)c1cc2c(n1C)CCN(Cc1ccccc1)C2	-3	5
COc1ccc(CCNC(=O)CC2CCN(C(=O)C3CCCCC3)CC2)c(OC)c1	-9	30
SMILES	Pf apPOL block	mHTT-CaM PPI inh
COc1cccc(NC(=O)N2CCc3c(nc4cc(-c5ccccc5Cl)[nH]n4c3=O)C2)c1	0	51*
O=c1c(S(=O)(=O)N2CCCC2)cccn1Cc1ccccc1Cl	-4	-3
Cc1ccc(N2CC(C(=O)N(C)Cc3ccccc3)CC2=O)cc1Cl (stereo not drawn)	-1	61*
Cc1cc(OCC(C)C)ccc1C(O)=C1C(=O)C(=O)N(Cc2cccnc2)C1c1cccnc1 (stereo not drawn)	-4	13
CCn1c(CNC(=O)C2CCC2)nc2c1CN(C(=O)Cc1ccccc1C)CC2	-7	8
CN1CCCc2cc(C(CNC(=O)Nc3cccs3)N3CCCC3)ccc21 (stereo not drawn)	2	55*
CC(C)CCNC(=O)N1CC2CCCN2c2ccccc21 (stereo not drawn)	-3	56*
O=C(CN1CCCCC1c1nc(C2CC2)no1)Nc1cccnc1 (stereo not drawn)	-2	-2
CC1=C(C(=O)NCCCN2CCN(c3cc(C)ccc3C)CC2)C2(CCCCC2)OC1=O	0	12
Cc1cc(C)n(-c2nc3c(c(=O)[nH]c(=O)n3C)n2CC(O)COc2ccccc2Cl)n1 (stereo not drawn)	14	100*
O=S(=O)(c1cccn2cnnc12)N(Cc1cccc(F)c1)c1ccc(F)c(F)c1	-4	41
CCc1ccc(NC(=O)C2CCN(c3c(C#N)cnc4cc(OC)ccc34)CC2)cc1	0	3
O=C(O)C1(c2ccc([N+](=O)[O-])cc2)CCCC1	-2	94*
CC/C(C)=C1\C(=O)NN(c2ccc(Br)cc2)C1=O	-1	74*
CC(=O)N1c2ccc(S(=O)(=O)N(CCO)Cc3ccccc3)cc2CC1C (stereo not drawn)	3	1
CCC(=O)N1CCc2sc(S(=O)(=O)Nc3ccc(F)cc3)cc2C1	-6	51*
Cc1ccc(NC(=O)C2CCCN(S(=O)(=O)c3cccs3)C2)cn1 (stereo not drawn)	-1	-3
COc1c(CO)cc(C)cc1CO	-2	x
Nc1c(C(=O)c2ccc(Br)cc2)sc2nc3c(cc12)C(=O)CCC3	-3	7
COC(=O)c1ccc(Cn2cnc3c(-c4cccc(F)c4)csc3c2=O)o1	-6	8
COc1ccc(Cl)cc1N/C=C(\C#N)c1nc(-c2ccc3c(c2)OCO3)cs1	-12	-5
CCc1onc(C)c1C1CCCN1C(=O)Nc1ccccc1OC (stereo not drawn)	5	0
COc1ccc(OC)c(C2=Nn3c(nnc3-c3ccccc3F)SC2)c1	x	6
Cc1ccc(-c2cc(O)cc3sc(=O)oc23)cc1C	8	79*
O=C1C(=O)N(Cc2ccco2)C(c2ccco2)C1=C(O)c1ccc(F)cc1 (stereo not drawn)	-6	1
SMILES	Pf apPOL block	mHTT-CaM PPI inh
O=C(NCC1(O)CCCC1)C(=O)NC1CCCC1	5	-1
Cc1c(Cl)cccc1NC(=O)C(=O)NCC(O)c1ccc(C(F)(F)F)cc1 (stereo not drawn)	-5	-15
CC(=O)N1CCC2(CC1)N=C(c1ccc3c(c1)OCO3)CC(c1ccccc1O)N2 (stereo not drawn)	8	18
Cc1cccc(N2C(=O)NC(=O)/C(=C\c3cn(CC(=O)N4CCOCC4)c4ccccc34)C2=O)c1	-5	-2
O=[N+]([O-])c1cccc(/C=C/c2ccc3ccccc3n2)c1	-4	1
O=C(N1CCN(c2cccc(Cl)c2)CC1)C1(S(=O)(=O)c2ccc(Cl)cc2)CC1	-5	13
COc1ccc(S(=O)(=O)Nc2ccc(C)cc2NS(=O)(=O)c2ccc(OC)cc2)cc1	-4	6
COc1cccc(C2C=C(c3ccc(Br)cc3)Nc3ncnn32)c1OC (stereo not drawn)	4	66*
Cc1cc2ncn(S(=O)(=O)c3ccc(C(C)C)cc3)c2cc1C	0	-15
CN(C)c1ccc(C(=O)Nc2cc(-c3ccccn3)no2)cc1	-14	-5
Cc1ccccc1NC(=O)C1CC(=O)N(CCc2c[nH]c3ccc(Cl)cc23)C1 (stereo not drawn)	-2	56*
C[C@@H]1C(c2cccc(Cl)c2)=NN(c2ccccc2)[C@H]1C(=O)N1CCOC1=O	-6	-24
FC(F)(F)c1cccc(N=Cc2c(-c3ccccc3)nc3n2CCS3)c1	-14	x
Cc1cccc(CN2Cc3cccc4c3[C@H](C=CC4)CC2=O)c1	-4	100*
Cc1ccc(NC(=O)CSc2nc3[nH]ncc3c(=O)n2-c2cccc(Cl)c2)cc1Cl	-11	37
CCOc1ccc(NC(NC(=O)c2cccs2)C(=O)c2ccccc2)cc1 (stereo not drawn)	-1	56*
CC1(C)Cc2nc3sc(C(=O)O)c(N)c3cc2CS1	0	51*
O=C(Nc1ccc(Cl)cc1)N1CCC(n2cnc3ccccc3c2=O)CC1	-5	4
